Compounds without any hit were thinned out: in the full panel of roughly 83,000, 20% have a hit.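 Single-dose data. Exposure time 48 hours. Values below 10 considered active.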 Values without a mark were called inactive. Calls of active or inactive are those of the source.

Here are results for 40 compounds from PubChem BioAssay (NCI).

In this assay the test system is MDA-MB-468 breast. The assay can be described thus: NCI-60 one-dose screen, 48 h (100 = growth as untreated, 0 = no growth, -100 = all killed). To be noted: 10 µM unless noted.
In the case of `COc1cc2c(cc1-c1c(C)noc1C)ncc1nc(CN3CCOCC3)n([C@H](C)COC(F)F)c12`, the growth was 29.6%.

As to `CN(O)c1nc(N(C)O)nc(N2CCOCC2)n1`, the growth is -6.58% (active).

As to `CC1=NN(c2ccc(S(=O)(=O)O)cc2Cl)C(=O)C1`, the growth was 107%.

As to `O=C(CCC(=O)OC1CCCC1)OC1CCCC1`, the growth is 100%.

`O=C(NCCc1ccccc1)C1CCC(=O)N1Cc1ccc(Br)cc1` (stereo not given): the growth was 108%.

In the case of `COc1cc(C(O)C2C(=O)OCC2C2(c3ccc4c(c3)OCO4)SCCCS2)cc(OC)c1OC` (stereo not given), the growth was 92.2%.

As to `O=C1c2ccccc2C(=O)c2c1ccc(C(Br)Br)c2[N+](=O)[O-]`, the growth is -66.5% (active).

For `CC(C)c1ccc(C(C)C(=O)N(CC2=C(C(C)c3ccccn3)c3ccccc3C2)C(C)C)cc1` (stereo not given), the growth was 24.9%.

As for `COc1ccc(C(C#N)=C2C=CC(=NO)C=C2)cc1`, the growth was -7.26% (active).

As to `CC(=O)O[C@H]1C(=O)[C@@]2(C)[C@H]([C@H](OC(=O)c3ccccc3)[C@]3(O)C[C@H](OC(=O)[C@H](OC(=O)CCC(=O)OC4CCC(S/N=C(N)/N=C(\N)N(C)C)CC4)[C@@H](NC(=O)c4ccccc4)c4ccccc4)C(C)=C1C3(C)C)[C@]1(OC(C)=O)CO[C@@H]1C[C@@H]2O` (stereo not given in full), the growth was -6.44% (active).

As to `COc1ccccc1-n1cc(C#N)c(N)c1C(=O)c1ccc(Cl)cc1`, the growth is 51.6%.

Take `Fc1ccc(-n2cc(COc3ncnc4sc5c(c34)CCCC5)nn2)cc1Cl`: the growth was 106%.

For `CN1CCN(CCCOc2ccc3nc(Nc4cc(Cl)cc(Cl)c4)ccc3c2)CC1`, the growth is -74.4% (active).

As to `Clc1ccc(-c2cc(-c3ccccc3)nc(NCCNc3ccnc4cc(Cl)ccc34)n2)cc1`, the growth is -79.6% (active).

As for `COC(=O)c1ccc(NC(=O)CSc2nc3ccccc3c(=O)n2-c2ccccc2)cc1`, the growth is 104%.

Take `COc1ccc(/C=C2\CCCC3C2=Nc2ccccc2NC3c2ccc(OC)cc2)cc1` (stereo not given): the growth was 43.6%.

For the compound `CSCc1ncc(-c2ccc(C(F)(F)F)cc2)c(NC2CCCCCC2)n1`, the growth was 85.7% [25 µM].

As to `Nc1ccc(SSc2ccc(N)cc2)cc1`, the growth is 101%.

For `O=C1C(=O)c2ccccc2C(O)=C1CCCc1ccc(C2CCCCCC2)cc1`, the growth was 5.94% (active).

Take `CCOC(=O)c1cc(C(=O)c2ccc(O)c(O)c2)n2ccc(-c3ccn4c(C(=O)c5ccc(O)c(O)c5)cc(C(=O)OCC)c4c3)cc12`: the growth is 112%.

In the case of `COc1cc(NC(C)CN(CC(C)C)C(C)C)c2ncccc2c1` (stereo not given), the growth was -15.4% (active).

With `O=C(C(=O)N1CCOCC1)c1cn(CCCn2cc(C(=O)C(=O)N3CCOCC3)c3ccccc32)c2ccccc12`, the growth was 109%.

As for `O=C(NN=C1CCCCC1)C(=O)NN=C1CCCCC1`, the growth is 113%.

In the case of `COc1ccc(-c2[nH]c(=S)n(C(CC3(C)NCC(=O)N3n3c(-c4ccccc4)cc(C)nc3=S)c3ccc(OC)cc3)c(=O)c2Br)cc1` (stereo not given), the growth was -14.9% (active).

Turning to `CCOC(=O)c1c2c(n(-c3ccc(C#N)cc3)c1-c1ccccc1)C=CCC2`, the growth is 88.9%.

`CCc1ccc(CCC(=O)Nc2ncc(Cc3ccccc3)s2)o1`: the growth was 28.1%.

On to `COc1cc(OC)cc(N2C(=O)N(Cc3ccc(C(C)(C)C)cc3)c3ccccc3S2(=O)=O)c1`, for which the growth is 51.8%.

On to `OC(CCN1CCCCC1)(c1ccccc1)c1ccccc1`, for which the growth was 101%.

For the compound `COc1ccc2c(c1)NC(=O)CN2c1nc(NC2CC2)nc2ccccc12`, the growth was 8.4% (active).

As to `COc1cc2c(O)n(CCCN3CCOCC3)c3c4cnc5cccc(c(=O)c3c2cc1OC)c54`, the growth was 47.1%.

As to `O=[N+]([O-])c1cccc(N=NNc2cccc([N+](=O)[O-])c2)c1`, the growth is 57.9%.

On to `NC1[C@H]2CN(c3cnc(C(=O)Nc4cc(F)cc5cccnc45)cn3)C[C@@H]12` (stereo not given in full), for which the growth is 3.36% (active).

For `O=C(NCc1ccc(F)cc1)C1CN(c2ccc(Cl)cc2)N(c2ccc(Cl)cc2)C1=O` (stereo not given), the growth is 43.1%.

Consider `O=C(/C=C/C12c3ccccc3C(c3ccccc31)C1C(=O)NC(=O)C12)c1ccc(I)cc1` (stereo not given), for which the growth was 51.2%.

Consider `Cc1sc(NC(=O)c2ccc(C(C)(C)C)cc2)c(C(=O)O)c1C`, for which the growth is 80%.

In the case of `O=C(c1ccc(OCCN2CCCCC2)cc1)c1c(-c2ccc(O)cc2)sc2cc(O)ccc12`, the growth was 57.7%.

Regarding `CCCCCOC(=O)c1ccccc1O`, the growth is 107%.

Turning to `CN1C(=O)/C(=C\c2nc([P+](c3ccccc3)(c3ccccc3)c3ccccc3)c(N3CCOCC3)o2)SC1=S`, the growth was 10.1%.

As for `C=CC(O)CCC` (stereo not given), the growth is 109%.

As for `COC(=O)Nc1cccc(Cl)c1OC`, the growth was 90.1%.
